The panel holds about 83,000 compounds, 20% with a hit somewhere; the sample as a whole holds those more often.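 Single-dose data. Exposure time 48 hours. Values below 10 considered active.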 The source made the active and inactive calls.
Key:
Assay in all cases: NCI-60 one-dose screen, 48 h (100 = growth as untreated, 0 = no growth, -100 = all killed)
Conditions in all cases: 10 µM unless noted
DU-145 prostate = system: DU-145 prostate
MDA-MB-231 breast = system: MDA-MB-231 breast
RXF 393 renal = system: RXF 393 renal
SF-268 CNS = system: SF-268 CNS
SF-295 CNS = system: SF-295 CNS
SF-539 CNS = system: SF-539 CNS
UACC-257 melanoma = system: UACC-257 melanoma
M14 melanoma = system: M14 melanoma
K-562 leukemia = system: K-562 leukemia
MALME-3M melanoma = system: MALME-3M melanoma

Measured: growth

COc1ccc(NC(=O)/C(=C/N2C(=O)/C(=C/c3ccc(OC)c(OC)c3)NC2=S)C(C)=O)cc1
inactive: DU-145 prostate 96.4% | MDA-MB-231 breast 73% | RXF 393 renal 85.6% | SF-268 CNS 78.3% | SF-295 CNS 93.9% | SF-539 CNS 85.1% | UACC-257 melanoma 60% | M14 melanoma 53.8%

CCCCN(CCCC)CCCCCCCCCCO
inactive: DU-145 prostate 111% | K-562 leukemia 93.9% | MDA-MB-231 breast 120% | RXF 393 renal 106% | SF-268 CNS 109% | SF-539 CNS 105% | UACC-257 melanoma 106% | M14 melanoma 93%

Cc1ccccc1NC(=O)Cc1csc2[n+]1C(=O)/C(=C/c1ccc([N+](=O)[O-])cc1)S2
inactive: K-562 leukemia 88.3% | MALME-3M melanoma 99.3% | MDA-MB-231 breast 97.7% | RXF 393 renal 111% | SF-268 CNS 95.9% | SF-295 CNS 99.7% | SF-539 CNS 104% | UACC-257 melanoma 104% | M14 melanoma 85.8%

CCCCCCCCCCCCCCCCSC(=NCC)NCC
active: K-562 leukemia -59.8% | MDA-MB-231 breast -18.4% | RXF 393 renal 6.55% | UACC-257 melanoma -12.4% | M14 melanoma -49.8%
inactive: DU-145 prostate 36% | SF-268 CNS 39.5% | SF-539 CNS 32.8%

CC1(C)N=c2cc3c(cc2N1c1ccc(Cl)cc1)=Nc1ccccc1N3c1ccc(Cl)cc1
inactive: MALME-3M melanoma 79.4% | MDA-MB-231 breast 83.3% | SF-268 CNS 49.6% | SF-295 CNS 31.7% | SF-539 CNS 79.7% | UACC-257 melanoma 40.5% | M14 melanoma 19.3%
active: K-562 leukemia -18.7%

OCCOSCCO
inactive: DU-145 prostate 122% | K-562 leukemia 102% | MDA-MB-231 breast 121% | RXF 393 renal 100% | SF-268 CNS 119% | SF-539 CNS 100% | UACC-257 melanoma 102% | M14 melanoma 100%
